Assay results from the supplement of paper PMC4466140.

Target: AgAbp1
Assay: SPOT peptide array binding signal intensity (averaged, normalized) (arbitrary units (background-subtracted, floor 0; scale differs between SH3 domains)); higher = stronger binding of the SH3 domain to the peptide
Summary of the method: (§1)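 Cellulose membranes carried synthetic 15-mer peptides with cysteines swapped for serines. These were incubated overnight at 4°C with 10 μg/ml of GST-fused SH3 domains from four yeast species in TBS-based blocking buffer. Binding signal, detected with anti-GST antibody and quantified in Genespotter, is the normalized, background-subtracted spot intensity averaged over replicates, in arbitrary units specific to each domain.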

Binder	SPOT peptide array binding signal intensity
KNRKNLPTIPIRLSG	4080
NMLSRPRLAKLPSIR	124

Target: AgBbc1
Assay: as above
Summary of the method: as §1

Binder	SPOT peptide array binding signal intensity
KNRKNLPTIPIRLSG	456
NMLSRPRLAKLPSIR	16.5

Target: AgBem1-D1
Assay: as above
Summary of the method: as §1

Binder	SPOT peptide array binding signal intensity
KNRKNLPTIPIRLSG	144
NMLSRPRLAKLPSIR	394

Target: AgBzz1-D1
Assay: as above
Summary of the method: as §1

Binder	SPOT peptide array binding signal intensity
KNRKNLPTIPIRLSG	104
NMLSRPRLAKLPSIR	23

Target: AgBzz1-D2
Assay: as above
Summary of the method: as §1

Binder	SPOT peptide array binding signal intensity
KNRKNLPTIPIRLSG	35
NMLSRPRLAKLPSIR	3

Target: AgCyk3
Assay: as above
Summary of the method: as §1

Binder	SPOT peptide array binding signal intensity
KNRKNLPTIPIRLSG	1
NMLSRPRLAKLPSIR	≤ 0

Target: AgFus1
Assay: as above
Summary of the method: as §1

Binder	SPOT peptide array binding signal intensity
KNRKNLPTIPIRLSG	63
NMLSRPRLAKLPSIR	458

Target: AgHof1
Assay: as above
Summary of the method: as §1

Binder	SPOT peptide array binding signal intensity
KNRKNLPTIPIRLSG	240
NMLSRPRLAKLPSIR	331

Target: AgHse1
Assay: as above
Summary of the method: as §1

Binder	SPOT peptide array binding signal intensity
KNRKNLPTIPIRLSG	206
NMLSRPRLAKLPSIR	2140

Target: AgLsb1
Assay: as above
Summary of the method: as §1

Binder	SPOT peptide array binding signal intensity
KNRKNLPTIPIRLSG	318
NMLSRPRLAKLPSIR	3.25

Target: AgLsb4
Assay: as above
Summary of the method: as §1

Binder	SPOT peptide array binding signal intensity
KNRKNLPTIPIRLSG	108
NMLSRPRLAKLPSIR	59

Target: AgMyo5
Assay: as above
Summary of the method: as §1

Binder	SPOT peptide array binding signal intensity
KNRKNLPTIPIRLSG	≤ 0
NMLSRPRLAKLPSIR	≤ 0

Target: AgNbp2
Assay: as above
Summary of the method: as §1

Binder	SPOT peptide array binding signal intensity
KNRKNLPTIPIRLSG	1360
NMLSRPRLAKLPSIR	362

Target: AgRvs167
Assay: as above
Summary of the method: as §1

Binder	SPOT peptide array binding signal intensity
KNRKNLPTIPIRLSG	5.83
NMLSRPRLAKLPSIR	4.33

Target: AgSho1
Assay: as above
Summary of the method: as §1

Binder	SPOT peptide array binding signal intensity
KNRKNLPTIPIRLSG	4630
NMLSRPRLAKLPSIR	388

Target: AgSla1-D1-D2
Assay: as above
Summary of the method: as §1

Binder	SPOT peptide array binding signal intensity
KNRKNLPTIPIRLSG	402
NMLSRPRLAKLPSIR	27

Target: AgSla1-D3
Assay: as above
Summary of the method: as §1

Binder	SPOT peptide array binding signal intensity
KNRKNLPTIPIRLSG	7
NMLSRPRLAKLPSIR	4.5

Target: CaAbp1-D1
Assay: as above
Summary of the method: as §1

Binder	SPOT peptide array binding signal intensity
KNRKNLPTIPIRLSG	1420
NMLSRPRLAKLPSIR	822

Target: CaAbp1-D2
Assay: as above
Summary of the method: as §1

Binder	SPOT peptide array binding signal intensity
KNRKNLPTIPIRLSG	3510
NMLSRPRLAKLPSIR	754

Target: CaBbc1
Assay: as above
Summary of the method: as §1

Binder	SPOT peptide array binding signal intensity
KNRKNLPTIPIRLSG	1560
NMLSRPRLAKLPSIR	165

Target: CaBem1-D1
Assay: as above
Summary of the method: as §1

Binder	SPOT peptide array binding signal intensity
KNRKNLPTIPIRLSG	22
NMLSRPRLAKLPSIR	526

Target: CaBzz1-D1
Assay: as above
Summary of the method: as §1

Binder	SPOT peptide array binding signal intensity
KNRKNLPTIPIRLSG	221
NMLSRPRLAKLPSIR	184

Target: CaBzz1-D2
Assay: as above
Summary of the method: as §1

Binder	SPOT peptide array binding signal intensity
KNRKNLPTIPIRLSG	67.2
NMLSRPRLAKLPSIR	69.8

Target: CaCyk3
Assay: as above
Summary of the method: as §1

Binder	SPOT peptide array binding signal intensity
KNRKNLPTIPIRLSG	8
NMLSRPRLAKLPSIR	46

Target: CaFus1
Assay: as above
Summary of the method: as §1

Binder	SPOT peptide array binding signal intensity
KNRKNLPTIPIRLSG	382
NMLSRPRLAKLPSIR	1210

Target: CaHof1
Assay: as above
Summary of the method: as §1

Binder	SPOT peptide array binding signal intensity
KNRKNLPTIPIRLSG	0.25
NMLSRPRLAKLPSIR	0.25

Target: CaHse1
Assay: as above
Summary of the method: as §1

Binder	SPOT peptide array binding signal intensity
KNRKNLPTIPIRLSG	28.2
NMLSRPRLAKLPSIR	183

Target: CaLsb1
Assay: as above
Summary of the method: as §1

Binder	SPOT peptide array binding signal intensity
KNRKNLPTIPIRLSG	0.5
NMLSRPRLAKLPSIR	2

Target: CaLsb4
Assay: as above
Summary of the method: as §1

Binder	SPOT peptide array binding signal intensity
KNRKNLPTIPIRLSG	1340
NMLSRPRLAKLPSIR	290

Target: CaMyo5
Assay: as above
Summary of the method: as §1

Binder	SPOT peptide array binding signal intensity
KNRKNLPTIPIRLSG	≤ 0
NMLSRPRLAKLPSIR	46.5

Target: CaNbp2
Assay: as above
Summary of the method: as §1

Binder	SPOT peptide array binding signal intensity
KNRKNLPTIPIRLSG	398

Target: CaRvs167
Assay: as above
Summary of the method: as §1

Binder	SPOT peptide array binding signal intensity
KNRKNLPTIPIRLSG	283

Target: CaRvs167-3
Assay: as above
Summary of the method: as §1

Binder	SPOT peptide array binding signal intensity
KNRKNLPTIPIRLSG	23.8

Target: CaSho1
Assay: as above
Summary of the method: as §1

Binder	SPOT peptide array binding signal intensity
KNRKNLPTIPIRLSG	1100

Target: CaSla1-D1-D2
Assay: as above
Summary of the method: as §1

Binder	SPOT peptide array binding signal intensity
KNRKNLPTIPIRLSG	672

Target: CaSla1-D3
Assay: as above
Summary of the method: as §1

Binder	SPOT peptide array binding signal intensity
KNRKNLPTIPIRLSG	≤ 0

Target: ScAbp1
Assay: as above
Summary of the method: as §1

Binder	SPOT peptide array binding signal intensity
KNRKNLPTIPIRLSG	634

Target: ScBbc1
Assay: as above
Summary of the method: as §1

Binder	SPOT peptide array binding signal intensity
KNRKNLPTIPIRLSG	46.8

Target: ScBem1-D1
Assay: as above
Summary of the method: as §1

Binder	SPOT peptide array binding signal intensity
KNRKNLPTIPIRLSG	19

Target: ScBzz1-D1
Assay: as above
Summary of the method: as §1

Binder	SPOT peptide array binding signal intensity
KNRKNLPTIPIRLSG	35.5

Target: ScBzz1-D2
Assay: as above
Summary of the method: as §1

Binder	SPOT peptide array binding signal intensity
KNRKNLPTIPIRLSG	7

Target: ScCyk3
Assay: as above
Summary of the method: as §1

Binder	SPOT peptide array binding signal intensity
KNRKNLPTIPIRLSG	17

Target: ScFus1
Assay: as above
Summary of the method: as §1

Binder	SPOT peptide array binding signal intensity
KNRKNLPTIPIRLSG	63

Target: ScHof1
Assay: as above
Summary of the method: as §1

Binder	SPOT peptide array binding signal intensity
KNRKNLPTIPIRLSG	3

Target: ScHse1
Assay: as above
Summary of the method: as §1

Binder	SPOT peptide array binding signal intensity
KNRKNLPTIPIRLSG	582

Target: ScLsb1
Assay: as above
Summary of the method: as §1

Binder	SPOT peptide array binding signal intensity
KNRKNLPTIPIRLSG	462

Target: ScLsb2
Assay: as above
Summary of the method: as §1

Binder	SPOT peptide array binding signal intensity
KNRKNLPTIPIRLSG	824

Target: ScLsb3
Assay: as above
Summary of the method: as §1

Binder	SPOT peptide array binding signal intensity
KNRKNLPTIPIRLSG	2010

Target: ScLsb4
Assay: as above
Summary of the method: as §1

Binder	SPOT peptide array binding signal intensity
KNRKNLPTIPIRLSG	80

Target: ScMyo3
Assay: as above
Summary of the method: as §1

Binder	SPOT peptide array binding signal intensity
KNRKNLPTIPIRLSG	4.5

Target: ScMyo5
Assay: as above
Summary of the method: as §1

Binder	SPOT peptide array binding signal intensity
KNRKNLPTIPIRLSG	1

Target: ScNbp2
Assay: as above
Summary of the method: as §1

Binder	SPOT peptide array binding signal intensity
KNRKNLPTIPIRLSG	1180

Target: ScPex13
Assay: as above
Summary of the method: as §1

Binder	SPOT peptide array binding signal intensity
KNRKNLPTIPIRLSG	148

Target: ScRvs167
Assay: as above
Summary of the method: as §1

Binder	SPOT peptide array binding signal intensity
KNRKNLPTIPIRLSG	774

Target: ScSho1
Assay: as above
Summary of the method: as §1

Binder	SPOT peptide array binding signal intensity
KNRKNLPTIPIRLSG	5890

Target: ScSla1-D1-D2
Assay: as above
Summary of the method: as §1

Binder	SPOT peptide array binding signal intensity
KNRKNLPTIPIRLSG	2930

Target: ScSla1-D3
Assay: as above
Summary of the method: as §1

Binder	SPOT peptide array binding signal intensity
KNRKNLPTIPIRLSG	27.8

Target: SpAbp1-D1
Assay: as above
Summary of the method: as §1

Binder	SPOT peptide array binding signal intensity
KNRKNLPTIPIRLSG	1210

Target: SpBbc1
Assay: as above
Summary of the method: as §1

Binder	SPOT peptide array binding signal intensity
KNRKNLPTIPIRLSG	5.5

Target: SpBzz1-D1
Assay: as above
Summary of the method: as §1

Binder	SPOT peptide array binding signal intensity
KNRKNLPTIPIRLSG	512

Target: SpBzz1-D2
Assay: as above
Summary of the method: as §1

Binder	SPOT peptide array binding signal intensity
KNRKNLPTIPIRLSG	1.5
RRARRQMGIPTISQV	4.25

Target: SpCyk3
Assay: as above
Summary of the method: as §1

Binder	SPOT peptide array binding signal intensity
KNRKNLPTIPIRLSG	23.5
RRARRQMGIPTISQV	3.5

Target: SpHof1
Assay: as above
Summary of the method: as §1

Binder	SPOT peptide array binding signal intensity
KNRKNLPTIPIRLSG	1400
RRARRQMGIPTISQV	188

Target: SpHof1-2
Assay: as above
Summary of the method: as §1

Binder	SPOT peptide array binding signal intensity
KNRKNLPTIPIRLSG	2230
RRARRQMGIPTISQV	71

Target: SpHof1-3
Assay: as above
Summary of the method: as §1

Binder	SPOT peptide array binding signal intensity
KNRKNLPTIPIRLSG	1490
RRARRQMGIPTISQV	435

Target: SpHse1
Assay: as above
Summary of the method: as §1

Binder	SPOT peptide array binding signal intensity
KNRKNLPTIPIRLSG	166
RRARRQMGIPTISQV	1100

Target: SpLsb1
Assay: as above
Summary of the method: as §1

Binder	SPOT peptide array binding signal intensity
KNRKNLPTIPIRLSG	510
RRARRQMGIPTISQV	7.5

Target: SpLsb4
Assay: as above
Summary of the method: as §1

Binder	SPOT peptide array binding signal intensity
KNRKNLPTIPIRLSG	2330
RRARRQMGIPTISQV	642

Target: SpMyo1
Assay: as above
Summary of the method: as §1

Binder	SPOT peptide array binding signal intensity
KNRKNLPTIPIRLSG	25
RRARRQMGIPTISQV	13.5

Target: SpNbp2
Assay: as above
Summary of the method: as §1

Binder	SPOT peptide array binding signal intensity
KNRKNLPTIPIRLSG	336
RRARRQMGIPTISQV	1480

Target: SpPex13
Assay: as above
Summary of the method: as §1

Binder	SPOT peptide array binding signal intensity
KNRKNLPTIPIRLSG	9.5
RRARRQMGIPTISQV	86

Target: SpRvs167
Assay: as above
Summary of the method: as §1

Binder	SPOT peptide array binding signal intensity
KNRKNLPTIPIRLSG	1010
RRARRQMGIPTISQV	50.2

Target: SpSla1-D1-D2
Assay: as above
Summary of the method: as §1

Binder	SPOT peptide array binding signal intensity
KNRKNLPTIPIRLSG	1490
RRARRQMGIPTISQV	24.2

Target: SpSla1-D3
Assay: as above
Summary of the method: as §1

Binder	SPOT peptide array binding signal intensity
KNRKNLPTIPIRLSG	6
RRARRQMGIPTISQV	131
